These sequences were tested against IREB2 (assay: pooled miR-30 sensor sort-seq; sequence = guide strand). Conditions: shRNA.
Further: reference of the scale not given here.

Sequence | sensor-assay potency score (higher = more potent)
TTTTCTTCAAAAACCACTCTTG | -0.106
TGTCACAGCAACTCTATCCTGA | 0.64
TAAAGTAAGAGAAACTGGCAGA | -0.195
TTCATCATCATTTACATCCATG | -0.574
TTATGTGTGAATCTGTGCCGAC | -0.0474

The sequences below were run against IRF2 in the same assay as above. Conditions: shRNA.

Sequence | sensor-assay potency score (higher = more potent)
TTTCCTTTCTTAGAAGGCCGTT | -0.36
TTCAATATTCCTCTTCCGCCAG | -0.844
TTCTGCATAGGAAGACACGGGG | -0.312
TTTGCCTTCAATATTCCTCTTC | 0.432
TCTTGATTCTCAATGTTGCTGT | 0.147
TTTCTTTATGCTTTTATCCTTG | -0.739
TTTCTGCATAGGAAGACACGGG | -0.335
AATCTCTTGATTCTCAATGTTG | -1.2
TACAACTTGGCAAATGTCTGGC | 0.449
TTGCTCTCCTCTTTGATGGTGA | -0.593
TATCAGTCGTTTCGCTTTCTGC | -0.797

Each sequence was assayed against IRX2 in the same assay as above. Conditions: shRNA.

Sequence | sensor-assay potency score (higher = more potent)
ATGGCTAGCATGATCTTCTCGC | -0.31
TTGTCGGGACTCTCGTCCTTGC | -0.88
ATCTTCGCTTTTGTTTCTCGGG | -1.09
TCTTTCTTGGGCTCGTAGCCGC | -1
TTCTTGGGCTCGTAGCCGCCGC | -1.6
TGTCCTTGCACTCCGAGCCCGA | -0.973
TAGTTTGTGTAGTTGCCGTAGA | 0.0957
TTGTCCTTGCACTCCGAGCCCG | -1.01
TCTTCGCTTTTGTTTCTCGGGG | -0.791
TACTTGTCCTTGCACTCCGAGC | -1.54
TTCGCTTTTGTTTCTCGGGGCC | -0.0873
TCCTCGTCCTCATCTTCGCTTT | -1.22

These sequences were tested against ISLR2 in the same assay as above. Conditions: shRNA.

Sequence | sensor-assay potency score (higher = more potent)
TGAGCGTACTTGTCCACGCAGG | -1.13
TTTGTAAGCGCAGTCCGCGAAC | -1.25
TTGCGCAGGTCGCTCCACGGAA | -1.26
TTGAAAACAACGAAAACAGGAA | -0.395
TTGAGCTCTGCGCTCTGGTTGA | -0.693
TTTGGAACTAAAAACTAGGGGT | 0.382
TTGTCAGGGACTACACGCCGGG | -0.648
TTGACGCCTTCCTCTACGCGGG | -1.19
TTTCCAAAGTCTTCGCTCGTTT | -0.577
TAGCGCACCGAGTGCGTCCCGG | -1.05

Source: the OligoGym collection
